Data published in PubChem BioAssay AID1220 (Sanford-Burnham Center for Chemical Genomics, 2008).
About 1,300 (0.68%) of roughly 190,000 compounds were called active. For the sample, actives were picked, then their nearest neighbours and some compounds at random. A number with no mark means an inactive call. No stated cut-off is given here; in the data, active means inhibition above about 50%; inactive means the rest.

Each compound was assayed against Mannose-6-phosphate isomerase (Homo sapiens) (UniProt P34949) (assay: MPI inhibition at elevated mannose 6-phosphate – biochemical, fluorescence intensity, high mannose 6-phosphate, primary screen (AID 1220)). Details: recombinant PMI enzyme, coupled fluorescence intensity; at 20 µM; active compounds read high.
Mannose-6-phosphate isomerase (Homo sapiens), sequence (P34949 whole entry, looked up): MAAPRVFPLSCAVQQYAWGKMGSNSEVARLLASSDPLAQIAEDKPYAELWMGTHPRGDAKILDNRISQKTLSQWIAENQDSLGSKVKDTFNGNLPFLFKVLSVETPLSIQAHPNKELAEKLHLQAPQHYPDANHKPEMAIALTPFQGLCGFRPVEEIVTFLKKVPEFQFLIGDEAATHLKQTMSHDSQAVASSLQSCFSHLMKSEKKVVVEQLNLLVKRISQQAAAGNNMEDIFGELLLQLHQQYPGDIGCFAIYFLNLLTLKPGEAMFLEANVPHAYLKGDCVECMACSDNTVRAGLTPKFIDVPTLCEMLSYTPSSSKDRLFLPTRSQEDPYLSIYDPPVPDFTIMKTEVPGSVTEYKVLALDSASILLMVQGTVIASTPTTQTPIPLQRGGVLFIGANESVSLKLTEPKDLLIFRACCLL
`Cc1cc(C2=NNC(=NCCc3ccccc3)SC2)c(C)n1CC1CCCO1` (stereo not given) was tested, and the inhibition was -32.7%.
Work on `c1ccc(COC2CCCN(Cc3nc(-c4cccs4)no3)C2)nc1` (stereo not given) yielded an inhibition of 13.3%.
`c1ccc(CN2CCN(C3=Nc4cccc5cccc3c45)CC2)cc1` was tested, and the inhibition was 21.9%.
`O=C(Nc1ccccc1-c1ccccc1)C1CCC1` was tested, and the inhibition was 8.4%.
In the case of `Oc1cccc(/C=N/Nc2cc(N3CCCC3)nc(N3CCCC3)n2)c1`, the inhibition is reported as 59.8% (active).
In the case of `C(=Nc1ccc(Nc2ccccc2)cc1)c1ccc2ccccc2c1`, the inhibition is reported as -17.3%.
With `CCOC(=O)C1CCCN(c2cc(NCCCO)c([N+](=O)[O-])c3nonc23)C1` (stereo not given) the inhibition was 55.2% (active).
`COc1ccccc1NC(=S)NCc1ccco1` showed an inhibition of -7.4%.
With `CC(C)C(=O)Nc1cccc(-c2csc(-c3ccccc3)n2)c1` the inhibition was 11.9%.
`O=C(Oc1cccc2c(OC(=O)N3CCOCC3)cccc12)N1CCOCC1` showed an inhibition of 2.4%.
In the case of `COc1ccccc1NC(=O)Nc1nc(C(C)(C)C)cs1`, the inhibition is reported as 56.3% (active).
For `Cc1onc(-c2ccccc2)c1C(=O)Oc1cccnc1`, the inhibition was -0.5%.
In the case of `COC(=O)C(C)Sc1nc(N)c(NC(=O)c2ccco2)c(=O)[nH]1` (stereo not given), the inhibition is reported as 1.6%.
In the case of `Cc1ccc(S(=O)(=O)N2CCCC2C(=O)Nc2nc3ccccc3s2)cc1` (stereo not given), the inhibition is reported as 17.6%.
In the case of `Cc1ccc2c(c1)N(CC(=O)N1CCN(c3nc4ccccc4s3)CC1)C(=O)C(C)O2` (stereo not given), the inhibition is reported as 0.6%.
`CCn1c(=O)c(C(=O)CN2CCN(S(=O)(=O)c3ccccc3)CC2)c(N)n(Cc2ccccc2)c1=O` gave an inhibition of 0.5%.
Work on `COC(=O)c1ccc(CSCC(=O)Nc2ccccc2)cc1` yielded an inhibition of 6.4%.
Work on `CCn1c(CN2CCN(C(=O)c3ccco3)CC2)nc2c1c(=O)n(C)c(=O)n2C` yielded an inhibition of -1%.
`CCOc1cc(NC(=S)NCC2CCCO2)c(OCC)cc1NC(=O)CC(C)C` (stereo not given) gave an inhibition of 15.4%.
With `Nc1ccc2nc(N3CCOCC3)sc2c1` the inhibition was 59.7% (active).
`C=CCNC(=S)N1CCC(C(=O)c2ccc3c(c2)OCCO3)CC1` showed an inhibition of 12.3%.
Compound `O=C(CN1CCSCC1)N/N=C/c1ccc(F)c(F)c1` has an inhibition of -7.6%.
With `c1cncc(-c2nnc(-c3cccnc3)nn2)c1` the inhibition was 62.4% (active).
In the case of `Cc1ccccc1N=Cc1cc2c(cc1[N+](=O)[O-])OCO2`, the inhibition is reported as 53.3% (active).
Work on `CCn1c(C)c(C(C)=O)c(N2CCN(c3ccc(F)cc3)CC2)nc1=S` yielded an inhibition of -6.4%.
In the case of `COc1ccc(CCNC(=O)CCCn2nc(C)c([N+](=O)[O-])c2C)cc1OC`, the inhibition is reported as 8.3%.
For `COc1ccc(/C(O)=C2/C(=O)C(=O)N(CC3CCCO3)C2c2ccc(O)c(OC)c2)cc1` (stereo not given), the inhibition was 5.8%.
`CC(=O)NC(CC(=O)NC12CC3CC(CC(C3)C1)C2)c1ccccc1` (stereo not given) was tested, and the inhibition was 1.3%.
Work on `Cc1ccc(NC(=O)c2ccn(C)n2)c(Br)c1` yielded an inhibition of 6%.
`CCOC(=O)C1=C(O)C(=O)N(c2ccc(S(N)(=O)=O)cc2)C1c1ccc(OC)cc1` (stereo not given) gave an inhibition of 4.3%.
`CCOC(=O)C(NC(=O)Nc1ccc(C(N)=O)cc1)(c1ccccc1)C(F)(F)F` (stereo not given) showed an inhibition of -6.9%.
`CCC(C)NC(=O)CO/N=C/c1ccc(C(=O)OC)cc1` (stereo not given) was tested, and the inhibition was 23.9%.
`Oc1cccc2cc3cccc(O)c3c(O)c12` was tested, and the inhibition was -119%.
`COc1ccc(OC)c(S(=O)(=O)Nc2ccccc2C)c1` gave an inhibition of 10.8%.
With `COc1ccccc1Cn1c(/C=C/c2ccccc2)nc2ccccc21` the inhibition was 4.9%.
`Cc1ccccc1NC(=S)N1CCOCC1` was tested, and the inhibition was -2.1%.
`CCCCC(=O)Nc1ccc(NC(=O)c2cc(OC)c(OC)c(OC)c2)cn1` gave an inhibition of 3.2%.
`CCCCC(=O)Nc1cc(OC)c(NC(=O)C2CCCCC2)cc1OC` showed an inhibition of 2.5%.
With `COc1ccc(CN=Cc2c(C(F)(F)F)[nH][nH]c2=O)cc1` the inhibition was -0.7%.
Work on `CCN(CC)S(=O)(=O)c1cccc(C(=O)Nc2ccc(C#N)cc2)c1` yielded an inhibition of 16.5%.
Compound `COC(=O)c1ccccc1NC(=O)N1CCN(C(=O)c2ccco2)CC1` has an inhibition of 13.1%.
`Cc1onc(-c2ccccc2)c1C(=O)N1CCN(C(=O)c2ccco2)CC1` was tested, and the inhibition was 2%.
In the case of `COc1ccc(Cn2c(SCc3ccc(C)cc3)nc3cc(OC)c(OC)cc3c2=N)cc1Cl`, the inhibition is reported as 1.9%.
`Cc1ccc(OCC(=O)c2ccc(Cl)s2)c([N+](=O)[O-])n1` was tested, and the inhibition was 55.6% (active).
In the case of `Cc1cc(S(=O)(=O)N(Cc2ccc(C(C)C)cc2)CC2CCCO2)ccc1-n1cnnn1` (stereo not given), the inhibition is reported as -1%.
`O=C(O)COc1ccccc1C(Nc1cccnc1)c1cc(Cl)c2cccnc2c1O` (stereo not given) gave an inhibition of 32%.
In the case of `CCOC(=O)c1oc2ccccc2c1NC(=O)COC`, the inhibition is reported as -10.9%.
In the case of `CN1C(=O)N(C)c2ccc(C=O)c3cccc1c23`, the inhibition is reported as 63.6% (active).
With `Cc1ccc(N)c2c1OCCC2=O` the inhibition was 57.7% (active).
`COc1ccc(S(=O)(=O)N(CC(=O)N2CCN(c3ccccc3OC)CC2)c2ccccc2)cc1` gave an inhibition of 13.1%.
`O=C1CSC(c2cccc(Cl)c2Cl)N1c1ccccn1` (stereo not given) showed an inhibition of 12.3%.
`O=C(CSc1nnc(-c2cccs2)n1-c1ccccc1)c1ccc2c(c1)OCCO2` gave an inhibition of 6.2%.
With `CCCc1cc(=O)oc2c(C)c3occ(C)c3cc12` the inhibition was 2.8%.
Compound `C=CCc1cccc(/C=N/NC(=O)CNc2ccccc2OC)c1O` has an inhibition of -20.8%.
For `COc1ccc(-c2nnn(CC(=O)N(Cc3ccccc3Cl)C(C(=O)NCC3CCCO3)c3ccco3)n2)cc1OC` (stereo not given), the inhibition was 23.8%.
With `COc1cccc(CN2CCNC(=O)C2CC(=O)NCc2cn3ccccc3n2)c1OC` (stereo not given) the inhibition was 7.8%.
With `CC1(C)CC(=O)C(C=Nc2ccc(N)cc2)=C(O)C1` the inhibition was 33.3%.
In the case of `NC(=O)c1ccc(C(=O)c2ccc([N+](=O)[O-])cc2)cc1`, the inhibition is reported as -7.6%.
For `CCOC(=O)c1ccc(NC(=O)Nc2ccc3c4c(cccc24)C(=O)N3CC)cc1`, the inhibition was 53.1% (active).
`CCOCCCNC(=S)Nc1cc(OCC)c(NC(=O)c2ccco2)cc1OCC` gave an inhibition of 44.5%.
For `CC1SCCN1S(=O)(=O)c1ccc2ccccc2c1` (stereo not given), the inhibition was 7.8%.
`COc1ccc2c(c1)[nH]c1c(=O)n(Cc3ccco3)cnc12` was tested, and the inhibition was 20.7%.
`CC[n+]1c(/C=C/N(C)c2ccccc2)oc2ccc(F)cc21` was tested, and the inhibition was 26.2%.
`Cc1nn(Cc2ccccc2Cl)c(C)c1NC(=O)CCCn1nc([N+](=O)[O-])c(Cl)c1C` showed an inhibition of 0.3%.
`CCCn1c(O)c(CN2CCCC(C)C2)c(C)c(C#N)c1=O` (stereo not given) gave an inhibition of 39.4%.
Compound `O=C1NC(=S)S/C1=C/c1ccc(N2CCOCC2)o1` has an inhibition of -14%.
`CC(C)CC(=O)O/N=C1\C(=O)N(Cc2ccc(Cl)cc2)c2ccc([N+](=O)[O-])cc21` showed an inhibition of 22.3%.
`O=c1[nH]c2ccccc2n2c(-c3ccccc3)nnc12` was tested, and the inhibition was 74.5% (active).
`O=C(O)c1ccccc1OC(=O)C12CC3CC(CC(C3)C1)C2` showed an inhibition of 2.3%.
In the case of `O=C(CCN1CCN(S(=O)(=O)c2ccc(Br)cc2)CC1)Nc1ccccc1F`, the inhibition is reported as -6.1%.
`Oc1c(CN2CCc3ccccc3C2)cc(Cl)c2cccnc12` showed an inhibition of 48.3%.
`CN1C(=O)NC(NC(=O)c2ccncc2)(C(F)(F)F)C1=O` (stereo not given) showed an inhibition of 4.6%.
`CCc1ccc(NC(=O)CC2C(=O)Nc3c2c(=O)n(C)c(=O)n3C)cc1` (stereo not given) was tested, and the inhibition was 2.9%.
For `O=S(=O)(c1ccc(Cl)cc1)N1CCN(Cc2ccc(O)c3ncccc23)CC1`, the inhibition was 45.3%.
With `COc1cc(OC)cc(-c2nnc(SCc3c(F)cccc3Cl)o2)c1` the inhibition was 8.3%.
`O=C1NC(c2ccc(-c3ccccc3[N+](=O)[O-])o2)C(C(=O)c2ccccc2)C(O)(C(F)(F)F)N1` (stereo not given) was tested, and the inhibition was 50.5% (active).
Compound `Cc1ccc(C)c(NC(=O)c2nc(-c3ccccc3)n(-c3ccccc3)n2)c1` has an inhibition of 16.2%.
For `Cc1nc(N2CCN(S(=O)(=O)c3cccc4nonc34)CC2)c2c3c(sc2n1)CCCC3`, the inhibition was 14.8%.
`COc1cc(C(=O)Oc2cccc(C)c2)cc(OC)c1OC` gave an inhibition of 2.4%.
For `Nc1ccc2cn[nH]c2c1`, the inhibition was 53.1% (active).
In the case of `O=[N+]([O-])c1ccc(-c2ccc(C=Nc3cccc4ccccc34)o2)cc1`, the inhibition is reported as 70% (active).
`O=c1[nH]c(=O)c2nc3c4ccccc4c4ccccc4c3nc2[nH]1` was tested, and the inhibition was 11.6%.
`CCCC(=O)NC(c1ccc(OC)c(OC)c1)c1cc(Cl)c2cccnc2c1O` (stereo not given) gave an inhibition of 48.4%.
Compound `CCn1cc(C(=O)NCCCN2CCN(C)CC2)c(=O)c2cc(S(=O)(=O)N3CCc4ccccc4C3)ccc21` has an inhibition of -2.9%.
For `CCC(=O)Nc1cccc(C(=O)/C=C/c2ccc(F)cc2)c1`, the inhibition was 9.5%.
`COc1ccc2c(c1)C1=NN(/C(C)=C\C(C)=O)C(c3ccccc3)C1CC2` (stereo not given) was tested, and the inhibition was 47.7%.
With `CCc1ccccc1N1CSC2=C(C#N)C(c3cc(OC)c(OC)cc3OC)CC(=O)N2C1` (stereo not given) the inhibition was 9%.
With `CCOC(=O)C1=C(CSc2nc(CC)c(C)cc2C#N)OC(N)=C(C#N)C1c1ccc(OC)cc1` (stereo not given) the inhibition was 52.3% (active).
With `COc1cc(NC(=O)CCNC(=O)Cn2cnc3ccccc3c2=O)cc(OC)c1OC` the inhibition was 10.9%.
In the case of `N#Cc1cc(Oc2ccccc2)c(-n2nnc3ccccc32)cc1C#N`, the inhibition is reported as 3.1%.
Compound `Oc1ccc(C=Nc2ccc(N3CCOCC3)cc2)c(O)c1` has an inhibition of 13.7%.
`CCCC(=O)NC(c1ccccc1OC)c1ccc2cccnc2c1O` (stereo not given) showed an inhibition of 39.5%.
`CC(=O)Nc1cc(C(=O)N2CCCC2)ccc1S(=O)(=O)c1ccc(Cl)cc1` showed an inhibition of 2.8%.
Work on `Cn1cccc1/C=N/NC(=O)C12CC3CC(CC(C3)C1)C2` yielded an inhibition of 2.4%.
In the case of `COc1cc(N=c2ssnc2Cl)cc(OC)c1OC`, the inhibition is reported as 47.1%.
With `COc1ccc(CCn2c(N)c(C(=O)NCc3ccco3)c3nc4ccccc4nc32)cc1OC` the inhibition was 51.6% (active).
In the case of `CCc1ccc(NC(=O)NCCN2CCc3ccccc3C2)cc1`, the inhibition is reported as -6.5%.
For `COc1cc(CN2CCN(C(=O)CC(C)C)CC2)cc(OC)c1O`, the inhibition was 55.5% (active).
With `Oc1c(C=Nc2cccc3cccnc23)sc2ccccc12` the inhibition was -3.1%.
With `C=CCOC(=O)C1=C[C@@H](c2ccc3c(c2)OCO3)C[C@@H](OCc2ccc(CO)cc2)O1` the inhibition was 20%.
